Screens: PubChem BioAssay, Sanford-Burnham Center for Chemical Genomics
CYP2C9 act: human CYP2C9 activators, primary screen, biochemical, luminescence; Cytochrome P450 2C9 (Homo sapiens), P11712; recombinant CYP2C9, luciferin-H conversion; stronger effect = higher value; factor 1 = untreated enzyme, 0 = blocked; activation factor at 5 µM; hit rate 1.4% among 96,000;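 active = activation factor of 2 or more for CYP2C9 at a 5 µM dose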
CD11b adhes inh: inhibitors of CD11b/CD18 adhesion to fibrinogen, primary screen, K562 cells, luminescence; ATPlite luminescence; Mn2+ added to activate the integrin; hit rate 0.54% among 93,000; inhibition, % at 10 µM; Integrin beta-2 (Homo sapiens) + Integrin alpha-M (Homo sapiens), P05107+P11215;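 active = primary inhibition of 50% or more at 10 µM, then 40% or more on retest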
Target sequence (P05107 whole entry, looked up, other chains not shown): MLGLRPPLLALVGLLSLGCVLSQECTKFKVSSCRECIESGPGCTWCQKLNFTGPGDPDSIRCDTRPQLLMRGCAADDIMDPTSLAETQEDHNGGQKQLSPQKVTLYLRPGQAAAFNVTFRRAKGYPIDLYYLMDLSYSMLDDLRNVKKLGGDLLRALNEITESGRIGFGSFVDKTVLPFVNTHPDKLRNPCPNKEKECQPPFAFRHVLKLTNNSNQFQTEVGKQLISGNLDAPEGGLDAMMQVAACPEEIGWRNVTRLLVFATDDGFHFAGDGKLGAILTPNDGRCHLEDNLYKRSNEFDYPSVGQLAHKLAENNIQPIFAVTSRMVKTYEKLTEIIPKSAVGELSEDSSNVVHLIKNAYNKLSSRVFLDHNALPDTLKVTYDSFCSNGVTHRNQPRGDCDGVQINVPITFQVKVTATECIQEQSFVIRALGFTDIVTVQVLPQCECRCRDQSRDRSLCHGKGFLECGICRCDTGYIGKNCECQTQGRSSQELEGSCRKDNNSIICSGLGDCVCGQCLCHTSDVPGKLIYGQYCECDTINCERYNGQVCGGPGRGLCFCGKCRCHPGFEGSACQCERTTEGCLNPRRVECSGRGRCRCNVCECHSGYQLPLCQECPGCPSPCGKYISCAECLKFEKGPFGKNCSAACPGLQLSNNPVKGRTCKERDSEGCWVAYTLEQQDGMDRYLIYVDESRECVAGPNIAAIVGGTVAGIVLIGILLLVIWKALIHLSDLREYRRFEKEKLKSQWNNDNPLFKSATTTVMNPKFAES
CYP2C19 activ: human CYP2C19 activators, primary screen, biochemical, luminescence | Cytochrome P450 2C19 (Homo sapiens), P33261 | recombinant CYP2C19, luciferin-H EGE luminescence; stronger effect = higher value; 0 = fully inhibited enzyme, 1 = untreated enzyme | activation factor at 5 µM | 96,000 tested, under 10 active;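 active = activation factor of at least 2 at 5 µM in the primary screen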
CD11b adhes enh: enhancers of CD11b/CD18 adhesion to fibrinogen, primary screen, K562 cells, luminescence; Integrin beta-2 (Homo sapiens) + Integrin alpha-M (Homo sapiens), P05107+P11215; activation, % at 10 µM; ATPlite luminescence; AID 1499, 2009; hit rate 0.07% among 93,000;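 active = 10 µM primary screen giving 50% or more activity, confirmed by 40% or more on retest at that dose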
CYP2C9 inhib: blockers of cytochrome P450 2C9 activity – biochemical, luminescence, ADME assay, primary screen. P11712. CYP2C9 Supersomes, luciferin-H conversion. inhibition, % at 5 µM. hit rate 20% among 96,000. AID 777, 2007;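 active = blocking of liver enzyme CYP2C9 beyond about 50% at 5 µM, limit read from the data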
CYP2C19 inhib: blockers of cytochrome P450 2C19 activity – biochemical, luminescence, ADME assay, primary screen | CYP2C19 Supersomes, luciferin-H EGE luminescence, 30 min | inhibition, % at 5 µM | hit rate 21% among 96,000 | AID 778, 2007;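 active = CYP2C19 inhibition above a set limit at 5 µM in the primary screen, cut at about 50% in these data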
Each line names hits and unclear results; the compound was inactive in the other large screens. Only some compounds are listed: those with a hit (about 28% of all), similar ones and a draw of the others.

O=C(Cn1ncc2c3ccccc3n(Cc3ccccc3F)c2c1=O)N1CCC2(CC1)OCCO2	CYP2C9 inhib 69
C(=NC12CN3CN(CN(C3)C1)C2)c1cccs1	none (no result: CD11b adhes inh, CD11b adhes enh)
CCOc1cc(C2NCc3ccccc3-n3cccc32)ccc1O (centres undefined)	CYP2C9 inhib 75, CYP2C19 inhib 61
CC(C)Sc1nnc([C@@H](N)Cc2c[nH]c3ccccc23)o1	CYP2C19 inhib 77
COCCNC(=O)c1c(N)n(Cc2ccco2)c2nc3ccccc3nc12	none
O=c1[nH]c(=O)n(CCc2ccccc2)c(O)c1C=NCCCn1ccnc1	CYP2C9 inhib 73, CYP2C19 inhib 50
Cc1ccc(CN2CC3CC(C2)c2cccc(=O)n2C3)cc1 (centres undefined)	none
O=C1N(CN2CCOCC2)c2ccccc2C1(O)c1c[nH]c2ccccc12 (centres undefined)	none
Cc1ccc(C(=O)n2cc(CCN3CCS(=O)(=O)CC3)c3ccccc32)cc1	none (no result: CD11b adhes inh, CD11b adhes enh)
O=C(Cn1ncc2c3ccccc3n(Cc3ccccc3)c2c1=O)N1CCC2(CC1)OCCO2	CYP2C9 inhib 53
CCC(C)NC(=O)c1c(N)n(Cc2ccc3c(c2)OCO3)c2nc3ccccc3nc12 (centres undefined)	CYP2C9 inhib 67
O/N=C1\CCC2CN(C3CCCCC3)CC2C1 (centres undefined)	none
CC(C)N1C(=O)NC(=O)C2(Cc3cc([N+](=O)[O-])ccc3N(C)C2c2ccccc2)C1=O (centres undefined)	none (no result: CYP2C9 act, CYP2C19 activ, CYP2C9 inhib, CYP2C19 inhib)
COc1ccc2nc(/N=C/c3c(O)n(-c4cccc(Cl)c4)c(=O)[nH]c3=O)sc2c1	none (no result: CD11b adhes inh, CD11b adhes enh)
O=c1[nH]c(=O)n(Cc2ccccc2)c(O)c1C=NCCCn1ccnc1	CYP2C9 inhib 64
CC(C)(C)OC(=O)c1c(N)n(Cc2ccco2)c2nc3ccccc3nc12	CYP2C9 inhib 84, CYP2C19 inhib 52
COc1ccccc1-n1c(O)c(C=NCCCn2ccnc2)c(=O)[nH]c1=O	none
C/C(=N/OC(=O)N(C)C)c1ncc(C(F)(F)F)cc1N1CCOCC1	none
CCC(C)NC(=O)c1c(N)n(CCCOC)c2nc3ccccc3nc12 (centres undefined)	CYP2C9 inhib 88, CYP2C19 inhib 69
CCn1c(=O)n(CC(=O)N2CCC3(CC2)OCCO3)c(=O)c2ccccc21	none
OC1(c2cccnc2)CC2CCC(C1)N2Cc1nnnn1Cc1ccccc1 (centres undefined)	none
O=c1[nH]c(=O)n(-c2cccc3ccccc23)c(O)c1C=NCCCn1ccnc1	CYP2C9 inhib 75
CCCCn1c(N)c(C(=O)NCCN2CCOCC2)c2nc3ccccc3nc21	none
O=c1[nH]c(=O)n(Cc2ccc(F)cc2)c(O)c1C=NCCCn1ccnc1	CYP2C9 inhib 86
COCCCn1c(N)c(C(=O)Nc2sc3c(c2C(=O)OC)CCCC3)c2nc3ccccc3nc21	none (no result: CD11b adhes inh, CD11b adhes enh)
O=C(Cn1ncc2ccccc21)N1CCC2(CC1)OCCO2	CYP2C19 inhib 55
COCCCn1c(N)c(C(=O)OC(C)COC)c2nc3ccccc3nc21 (centres undefined)	CYP2C9 inhib 59
O/N=C1/C(=C\c2ccccc2)N2CCC1CC2	CYP2C19 inhib 83
CN1CCN(CCC(C#N)(c2ccccc2)c2ccccc2)CC1	none
Fc1ccc(CCNCc2ccc(Cl)c(Cl)c2)cc1	CYP2C19 inhib 96 (no result: CD11b adhes inh, CD11b adhes enh)
CCCCN1CCC(C#N)(Nc2ccccc2)CC1	CYP2C19 inhib 71
Cc1c2cnn(CC(=O)N3CCC4(CC3)OCCO4)c(=O)c2c(C)n1Cc1ccc(F)cc1	CYP2C19 inhib 53
CCOc1ccc(-n2c(O)c(C=NCCN(CC)CC)c(=O)[nH]c2=O)cc1	none
O=c1cccc2n1CC1CC2CN(Cc2c(Cl)cccc2Cl)C1 (centres undefined)	CYP2C9 inhib 70, CYP2C19 inhib 97
NC(=O)CN1C2CCC1CC(NC(=O)C1CC1)C2 (centres undefined)	none
